Results published in PubChem BioAssay.
Activity calls are given as the source filed them.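 The calls were made as follows, unless noted: active = compounds that lower survival of HCT116 colon cancer cells in the luminescence readout, no numeric limit stated; inactive = the rest.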

Legend:
[1] = Wnt pathway potentiators raising nuclear beta-catenin – imaging, WNT3A-conditioned medium, mouse C2C12, NPC library, primary screen (AID 1117326; in the data active = nuclear beta-catenin stimulation mostly above about 4.2%, no sharp cut-off; inactive = mostly below about 10%; also: reference of the scale not given here); details: stronger effect = higher value
[2] = stimulators of insulin release from INS-1E, primary screen, cell-based, 5 mM glucose, NPC library (AID 1117329;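 active = compound raises insulin release from rat beta cells at 5 mM glucose, no numeric limit stated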; also: reference of the scale not given here); details: rat INS-1E insulin secretion, at 10 µM, stronger effect = higher value
[3] = growth inhibition of GSK3B-pretreated HCT116 cells – cell-based, CellTiter-Glo, 0.2 to 20 µM (AID 1117336;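 active = compounds lowering colon cancer cell viability after pretreatment blocking the GSK3B kinase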); details: HCT116 viability after GSK3B inhibitor, at 20 µM, stronger effect = higher value
[4] = inhibition of endothelial tube formation, primary screen, imaging, VEGF stimulated, CD31 staining, tube area, NPC library (AID 1117340;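 active = compound that reduces growth-factor-driven endothelial tube area in a mixed cell culture, no cutoff stated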); details: VEGF-stimulated ADSC/ECFC co-culture, at 10 µM, stronger effect = higher value
[5] = GLP1 release stimulators, primary, NCI-H716, NPC library (AID 1117341;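 active = compound raises GLP1 secretion from the human gut endocrine cells, with no numeric limit stated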; also: reference of the scale not given here); details: NCI-H716 cells, at 10 µM, stronger effect = higher value
[6] = HCT116 colon cancer cell growth inhibition, primary screen, CellTiter-Glo luminescence, NPC library (AID 1117342); details: at 20 µM (top of the series)
[7] = reduced SW480 viability measured with CellTiter-Glo, NPC library, primary (AID 1117343;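 active = compounds that lower viability of the colon cancer cells in the luminescence readout, with no numeric limit stated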); details: CellTiter-Glo luminescence; at 20 µM (top of the series)
[8] = NPC library primary testing for decreased DLD-1 cell viability via CellTiter-Glo (AID 1117346;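 active = compounds that lower survival of DLD-1 colon cancer cells in the luminescence readout, no cutoff given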); details: DLD-1 viability, CellTiter-Glo luminescence; at 20 µM (top of the series)

Structure (SMILES) | nuclear beta-catenin stimulation ([1]; at 10 µM) | nuclear beta-catenin stimulation ([1]; stimulation, at 2 µM) | insulin secretion stimulation [2] | viability decrease [3] | tube area decrease [4] | GLP1 secretion stimulation [5] | inhibition of viability [6] | viability decrease (inhibition) [7] | viability decrease (inhibition) [8]
Cc1ccc(S(=O)(=O)NC(=O)NC2CCCCCCC2)cc1 | -0.3% (inactive) | 0.1% | 18.5% (inactive) | 11.2% (inactive) | 14.5% (inactive) | 3.1% (inactive) | -9.1% (inactive) | 36.4% (inactive) | 12.9% (inactive)
CCCCCCCCC=CCCCCCCCC(=O)NCCOC(=O)CC(C(=O)O)S(=O)(=O)O (stereo not given) | 0.3% (inactive) | -0.7% | 0.8% (inactive) | 36.1% (active) | 22.7% (inactive) | -1% (inactive) | 17.1% (inactive) | 63.4% (active) | 81.6% (active)
O=C(O)c1cn(C2CC2)c2cc(Cl)c(F)cc2c1=O | 0% (inactive) | -1.8% | 2.05% (inactive) | 55.5% (active) | -14.6% (inactive) | -3.9% (inactive) | 42.5% (inactive) | -3.8% (inactive) | -3.8% (inactive)
COC(=O)/C=C(/C)N | 0.7% (inactive) | 2.2% | -0.8% (inactive) | 17.3% (inactive) | -6% (inactive) | 2.3% (inactive) | -17.5% (inactive) | 2.9% (inactive) | -8.3% (inactive)
CO[C@@H]1[C@@H](OC)[C@H](C)[C@@](O)(CC(=O)O)O[C@H]1[C@H](C)[C@H]1O[C@@]2(CC[C@@](C)([C@H]3CC[C@@](C)([C@@H]4O[C@@H]([C@H]5O[C@](C)(O)[C@H](C)C[C@@H]5C)C[C@@H]4OC4C[C@H](OC)[C@@H](OC)[C@H](C)O4)O3)O2)C[C@H](O)[C@H]1C (stereo not given in full) | -1.1% (inactive) | 10.6% | 5.4% (inactive) | 79.8% (active) | 111% (active) | 15% (inactive) | 66.7% (active) | 128% (active) | 96.7% (active)
O=C(O)Cc1cccc(-c2cc(CCCCCCc3ccc(O[C@H]4O[C@H](CO)[C@@H](O)[C@H](O)[C@@H]4O)c(-c4cccc(CC(=O)O)c4)c3)ccc2O[C@H]2O[C@H](CO)[C@@H](O)[C@H](O)[C@@H]2O)c1 | 0.7% (inactive) | 1.4% | 2.3% (inactive) | -12.7% (inactive) | -29% (inactive) | 9.5% (inactive) | -26.6% (inactive) | -24.6% (inactive) | -14.9% (inactive)
Nc1ccc([N+](=O)[O-])c(C(F)(F)F)c1 | 0.5% (inactive) | -1% | 0.2% (inactive) | 13.2% (inactive) | 1.1% (inactive) | -0.8% (inactive) | 26.5% (inactive) | -16.7% (inactive) | 18.5% (inactive)
Oc1ccc(CCNCCCCCCNCCc2ccccc2)cc1O | 5% (inactive) | 0.9% | 27.8% (active) | 83.3% (active) | 31.4% (inactive) | 0.6% (inactive) | 83.5% (active) | 99.5% (active) | 101% (active)
COc1ccc(C(=O)N2CCN(CC(=O)N3CCOCC3)CC2)cc1 | 0.8% (inactive) | 5.2% | 3.1% (inactive) | 6.4% (inactive) | 2.1% (inactive) | 0.6% (inactive) | 4.3% (inactive) | -11.3% (inactive) | 3.3% (inactive)
COC(=O)/C=C\C(=O)OC | 3.8% (inactive) | 9% | 2.95% (inactive) | 8.3% (inactive) | 10.6% (inactive) | -1.8% (inactive) | -5.7% (inactive) | 5.9% (inactive) | -5.6% (inactive)
Cc1onc(-c2c(F)cccc2Cl)c1C(=O)Cl | -0.1% (inactive) | 0.5% | 1.1% (inactive) | -3.1% (inactive) | -12.5% (inactive) | -1.4% (inactive) | 0.4% (inactive) | -2.6% (inactive) | 2.8% (inactive)
COc1cc(C=C2CCC/C(=C\c3ccc(O)c(OC)c3)C2=O)ccc1O | 118% (active) | 4.1% | 11.1% (inactive) | 99.1% (active) | 106% (active) | -3% (inactive) | 99.5% (active) | 103% (active) | 101% (active)
CO/N=C(\C(=O)O)c1csc(NC(=O)CCl)n1 | 0.7% (inactive) | 2.9% | 1.4% (inactive) | 16.2% (inactive) | -12.1% (inactive) | 1.7% (inactive) | -2% (inactive) | -1.7% (inactive) | -2.1% (inactive)
CC(=O)O[C@@H]1C(=O)O[C@@H]2[C@H]1OC(=O)[C@@H]2OC(C)=O | 0.6% (inactive) | -1.1% | 2.4% (inactive) | 19.5% (inactive) | -1% (inactive) | -3.4% (inactive) | 22.9% (inactive) | 18.7% (inactive) | 4.6% (inactive)
Cc1cn([C@@H]2O[C@H](CO)[C@@H](O)[C@H]2F)c(=O)[nH]c1=O | -2.3% (inactive) | -0.8% | 0.3% (inactive) | 26.6% (inactive) | -11.7% (inactive) | -3% (inactive) | 4.6% (inactive) | 3.1% (inactive) | 6.8% (inactive)
